High-throughput results deposited in PubChem BioAssay by National Center for Advancing Translational Sciences (NCATS).
HCMV inh: human cytomegalovirus inhibition. 410,000 compounds, 4.5% hits. HFF cells, HCMV-luciferase reporter, 72 h; hits give low values. activity change, negative = inhibition, % at 57.5 µM. AID 1259415; in the data active means activity change below about -60%; inconclusive means no clear call, values can overlap the other calls; inactive means above about -39%
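Steps: HFFs plated, 16 h 37C; compounds added; HCMV-luciferase added to MOI 1 PFU/cell; 72 h 37C; OneGlo reagent, 5 min room temperature; luminescence read, normalized to controls.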
Pf growth 96h: P. falciparum growth inhibition at 96 hours; 320,000 compounds, 6.9% hits; P. falciparum luciferase reporter growth, 96 h; Potency, µM (titrated, usually from 28.7 µM), for the others: top-dose activity change, negative = inhibition, most hits filed as inhibitors; further: potency means the concentration at half of the fitted maximal effect
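Cell-based qHTS: luciferase-tagged P. falciparum in erythrocytes (2% hematocrit, 0.05% parasitemia final) incubated with compounds for 96 hours, 37 C, 5% CO2; luciferase detection reagent then added and luminescence measured.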
MARV entry inh: inhibitors of Marburg virus binding or cell entry. Marburg virus pseudotyped entry inhibition, cell reporter. 300,000 compounds, 1.8% hits. Potency, µM (top dose mostly 37.8 µM), for the others: at the highest dose activity change, negative = inhibition, hits mostly inhibitors. AID 540276; calls by dose curve; tested in HEK293 cells; further: potency means the concentration at half of the fitted maximal effect
LASV entry inh: blocks Lassa virus binding to or entry into cells. AID 540256. 300,000 compounds, 1.2% hits. Lassa virus pseudotype entry inhibition, cell reporter. Potency, µM (top dose mostly 37.9 µM), for the others: at the highest dose activity change, negative = inhibition, usual class: inhibitors; calls by dose curve; tested in HEK293 cells; further: potency means the concentration at half of the fitted maximal effect; nearly all actives have a fitted effect of over 50% in size
Pf growth 48h: inhibits P. falciparum growth in the first generation, 48 h. P. falciparum luciferase growth in erythrocytes, 48 h. Potency, µM (titrated, usually from 28.7 µM), for the others: top-dose activity change, negative = inhibition, hits mostly inhibitors. 310,000 compounds, 5.9% hits. AID 504832; further: potency means the concentration at half of the fitted maximal effect
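Luciferase-expressing P. falciparum in infected erythrocytes (2% hematocrit, 0.1% parasitemia final) in RPMI 1640/0.5% Albumax were exposed to compound for 48 hours at 37 C, 5% CO2; growth read as luminescence.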
HCV inh: blocks hepatitis C virus; 340,000 compounds, 3.4% hits; Huh7.5.1 HCVcc-Cre infection, luciferase reporter, 44 h; Potency, µM (series often up to 41.8 µM), for inactives: at the highest dose activity change, negative = inhibition, most hits filed as inhibitors; further: potency means the concentration at half of the fitted maximal effect
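Cells seeded at 1,000/well and cultured 4 h, then compounds added followed by HCVcc-Cre virus (~0.5 moi). After 44 h further culture, luciferase substrate was added, plates held 15 min at room temperature, and luminescence read for 15 sec.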
An asterisk follows results filed as active; ? = inconclusive; · = no result shown; [ ] = remark or other dose. Compounds with a hit are over-represented: about 14% of the library has one in this group of screens. Unless noted, the call rests on the fitted dose curve; in most records, active means well fitted inhibition curve with a large enough effect; inconclusive means small, poorly fitted or top-dose-only effect, or another doubt; inactive means no such curve, though single readings can be large or run the other way. On the % scale 0 is the no-effect control and ±100 the full control effect.

SMILES	HCMV inh	Pf growth 96h	MARV entry inh	LASV entry inh	Pf growth 48h	HCV inh
O=C(CSc1nc2c(cnn2-c2ccc(F)cc2)c(=O)[nH]1)Nc1ccccc1C(F)(F)F	0	·	?	4%[46.1 µM]	·	·
Cc1ccc(O)c(C(=O)c2cnc3c(c2)CN(CCC(C)C)C(=O)N3)c1	26	5.2µM*	-29%	-25%	2.9µM*	?
CN1CCCN(S(=O)(=O)c2cccc(C#N)c2)CC1	-39	-8%	·	·	33%	12%
COc1ccc(C2c3ccc4ccccc4c3Oc3ncn(CCCO)c(=N)c32)cc1OC (stereo not drawn)	-34	1.9µM*	?	?	?	13µM*
CC(C)N(Cc1ccccc1)C(=O)CN1C(=O)CSc2ccc(S(=O)(=O)N3CCCC3)cc21	-22	·	·	?	·	·
CCOc1ccccc1N(CC(=O)NC1CCCCC1)S(=O)(=O)c1ccccc1	-27	?	?	-7%	?	-18%
O=C(NC1CCCC1)c1nc(-c2c(F)cccc2F)oc1-c1ccccc1	87	·	·	·	·	·
O=c1oc2ccccc2cc1-c1cn2cc(Cc3ccc(Br)cc3)sc2n1	19	·	?	-1%[46.1 µM]	·	·
CCC(=O)n1nc(-c2ccccc2)nc1SCC(=O)Nc1ccc(C)cc1	17	?	2%	-5%	47%	-8%
Cc1ccc(-c2nnc(Sc3nc4ccccc4o3)c3ccccc23)cc1	-11	4%	-24%	3%	12µM*	?
COc1cccc2cc(C(=O)NCCc3ccccc3)oc12	90	32%	·	·	8.3µM*	4%
Cc1ccc(NC(=O)CSc2ccc3c(c2)OCCO3)c(O)c1	?	22%	·	·	8%	10µM*
Cn1c(SCc2ccccc2)nnc1-c1cnccn1	-61*	2%	?	-2%	13%	12%
CCOC(=O)C1(C(=O)OCC)Cc2ccc(C(C)=O)cc2C1	·	·	-20%[14.2 µM]	?	·	·
Cn1c(=O)c2c(c3ccccc31)OC(=O)CC2c1ccccc1 (stereo not drawn)	13	·	·	5%[46.1 µM]	·	·
Cc1cccn2c(=O)c3cc(C(=O)N(Cc4ccccc4)C(C)C)sc3nc12	-14	·	4µM*	?	·	·
CCc1cc2c(NCc3ccco3)ncnc2s1	-32	10%	?	0%	-12%	16µM*
C[C@@H]1CN(C(=O)OC(C)(C)C)CCN1c1ccc(N2CC[C@@H](O)C2)c(C#N)c1	-6	·	·	·	·	·
OC[C@H]1O[C@@H](c2nc(-c3cccc4ccccc34)no2)[C@H](O)[C@@H]1O	33	·	·	·	·	·
Cc1ccc(OCC(=O)NC(=S)Nc2cccc(NC(=O)c3ccc(Cl)cc3Cl)c2)cc1	-73*	2%	5%	9%	50%	-25%
C[C@@H](C(=O)NCc1ccc(S(C)(=O)=O)cc1)[C@@H]1C[C@@]1(C)[C@@H](NC(=O)OCc1ccccc1)c1ccccc1	-10	?	-40%	?	-13%	4%[8.37 µM]
COC(=O)c1cc(=O)nc(NN=Cc2ccc(C)cc2)s1	47	·	·	·	·	·
CCOc1ccc(-c2noc(-c3ccncc3)n2)cc1OCC	41	13%	19%	-8%	11%	?
CC(C)(C)c1cc(=O)n(-c2ccccc2)[nH]1	37	10µM*	?	?	?	1%
O=C(NCc1ccco1)c1ccc2c(c1)N(Cc1cccc(Cl)c1)C(=O)c1ccccc1S2=O (stereo not drawn)	-4	·	·	?	·	·
SMILES	HCMV inh	Pf growth 96h	MARV entry inh	LASV entry inh	Pf growth 48h	HCV inh
CCCn1nc(C(=O)Nc2cccc(S(=O)(=O)N3CCOCC3)c2)c2ccccc2c1=O	22	·	·	·	·	·
COC(=O)C12CC3=CCC4C(=O)N(c5ccccc5)C(=O)C4C3Cc3ccccc3[C@H]1CNC2=O (stereo partly drawn)	·	·	5%[14.2 µM]	·	·	·
FC(F)(F)c1ccc(C2Nc3cccc4cccc(c34)N2)cc1	8	?	?	0%[46.1 µM]	?	15%
C/C(=N/Nc1nc(C)cc(C)n1)c1ccc(Br)cc1	?	-34%	?	-10%[46.1 µM]	?	?
COc1ccc(N2CCN(C(=O)CCCn3nnnc3CN3CCOCC3)C(C)C2)cc1 (stereo not drawn)	1	12µM*	?	-11%	-9%	10%
COc1ccc(-c2c(-c3cc(OC)cc(OC)c3)n(C)c3ccc(-c4ccc5c(c4)OCCO5)cc23)cc1	-20	·	·	·	·	1%
C=CCn1c(=O)[nH]c2cc(C(=O)N3CCN(c4ccc(C(C)=O)cc4)CC3)ccc2c1=O	13	6.6µM*	-18%	?	·	?
O=C(NCc1cccs1)C1CCCN(c2nc3ccccc3o2)C1 (stereo not drawn)	15	5.2µM*	-8%	-28%	?	-23%
Cc1oc(-c2ccc3c(c2)OCCO3)cc1C(=O)O	-63*	?	?	1.1µM*	?	14%
CC1(C)Cc2c(sc(NC(=O)c3ccccc3)c2C(=O)O)CO1	66	-4%	?	?	64%	-20%
COc1ccc(C2CC(C(F)(F)F)n3ncc(C(=O)Nc4cccc(O)c4)c3N2)cc1OC (stereo not drawn)	-21	·	?	-15%	10µM*	?
COc1ccccc1C(=O)Nc1ccc2nc(SCCOc3ccccc3C)sc2c1	-20	·	10%[46.1 µM]	-19%[46.1 µM]	·	·
Cc1cc(C)c(C)c(S(=O)(=O)NCC(=O)NCC2CCCCC2)c1C	-62*	2%	?	-12%[46.1 µM]	-16%	19%
CCN(CC)C(=O)c1cccc(-c2csc(C(C)(O)c3cccc(OC)c3)n2)c1 (stereo not drawn)	-78*	·	·	·	·	·
COc1cc(/C=N/NC(=O)CCN2CCN(C(c3ccccc3)c3ccccc3)CC2)ccc1O	2	12µM*	?	-21%[46.1 µM]	?	4.5µM*
CCOC(=O)c1c(C)n(CCNC(C)=O)c2ccc(OC)cc12	28	·	-22%	-11%	10%	-8%
Cc1cccc(N2CCN(C(=O)c3ccc4c(c3)N(Cc3ccccc3F)C(=O)c3ccccc3S4=O)CC2C)c1 (stereo not drawn)	-64*	·	13µM*	?	·	·
CCOC(=O)c1c(NC(=O)COC(=O)CCOc2ccccc2C)sc(C(=O)NC)c1C	41	-13%	-9%	14%	-4%	1%
Cc1c(C=O)c2ccccc2n1CCOc1ccccc1F	?	8.3µM*	·	·	?	?
CCCNC(=O)C1CN(C(=O)c2nn(Cc3ccccc3)c(=O)c3ccccc23)c2ccccc2O1 (stereo not drawn)	-25	12µM*	?	-3%	10µM*	13%
